Reference: PubChem BioAssay AID2360 (The Scripps Research Institute Molecular Screening Center, 2010)
Screen size: about 1,900 compounds; about 85 (4%) were called active. These entries were drawn from the full list. Unmarked numbers belong to inactive results.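 The calls were made as follows: active = mean PP5 inhibition over triplicate wells above about 9.5% taken from the earlier PP1 screen (limit read from the data); inactive = the rest.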

What follows are compounds tested against Serine/threonine-protein phosphatase 5 (Homo sapiens) (UniProt P53041) (assay: PP5 phosphatase inhibition by PP1 hits, confirmation, counter-screen for PP1 inhibitor project, biochemical, fluorescence, triplicate (AID 2360)). Conditions: purified PP5c, OMFP fluorescence; at 6.7 µM; active compounds read high.
Chain of Serine/threonine-protein phosphatase 5 (Homo sapiens) (P53041 whole entry, looked up): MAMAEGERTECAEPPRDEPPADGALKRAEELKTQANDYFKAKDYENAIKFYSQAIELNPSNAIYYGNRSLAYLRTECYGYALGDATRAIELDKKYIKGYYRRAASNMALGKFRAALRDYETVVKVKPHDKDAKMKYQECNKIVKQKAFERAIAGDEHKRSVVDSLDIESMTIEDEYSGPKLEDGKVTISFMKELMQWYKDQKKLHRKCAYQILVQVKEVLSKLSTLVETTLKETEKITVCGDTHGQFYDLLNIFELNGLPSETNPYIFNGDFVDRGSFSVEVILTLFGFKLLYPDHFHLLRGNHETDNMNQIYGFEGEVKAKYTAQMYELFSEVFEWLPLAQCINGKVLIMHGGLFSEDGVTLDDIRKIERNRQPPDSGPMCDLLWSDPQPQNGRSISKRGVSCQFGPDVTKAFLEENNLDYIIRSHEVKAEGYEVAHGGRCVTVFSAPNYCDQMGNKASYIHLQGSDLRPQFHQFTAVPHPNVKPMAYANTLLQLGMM

SMILES | inhibition
Cc1ccccc1S(=O)(=O)N1[C@@H](c2cccc(Cl)c2)C(C(=O)O)=CC[C@H]1c1ccc(Cl)cc1 | 1.77%
NC(N)=N/N=C/c1ccc(OCc2ccc(Cl)cc2Cl)cc1 | -2.25%
O=C(/C=C/c1ccc(F)cc1)NC(=S)NNC(=O)c1cccnc1 | -1.96%
CC(C)(C)Nc1nc(-c2ccccn2)nc2ccccc12 | -4.55%
CCCOc1ccc(C2C(C(=O)c3ccc(C)o3)=C(O)C(=O)N2CCCn2ccnc2)cc1 (stereo unspecified) | 2.29%
Cc1ccc(OCC(=O)Nc2ccc(-c3nnc(-c4ccco4)o3)cc2)cc1 | -4.22%
COCCCNC(=O)C1CC(=O)N(c2ccc(C)cc2)C1 (stereo unspecified) | -1.02%
Cc1ccc(NS(=O)(=O)c2ccc(N/N=C/c3ccccc3OCC(=O)O)c([N+](=O)[O-])c2)c(C)c1 | 3.83%
Clc1ccc2c(c1)C1=C(C(c3ccncc3)O2)C(c2ccc(Br)cc2)n2ncnc2N1 (stereo unspecified) | 2.48%
COc1ccccc1NC(=O)CSc1nc2sc3c(c2c(=O)n1-c1ccccc1)CCN(C)C3 | -2.95%
O=C(COC(=O)c1ccc(Oc2ccccc2)cc1)Nc1nnc(-c2ccccc2)o1 | -5.1%
COc1cnc(-c2ccccn2)nc1Oc1ccc(C(C)(C)C)cc1 | 1.77%
Cc1ccc(-c2cc(C(=O)N/N=C/C=C/c3ccco3)c3ccccc3n2)cc1C | 2.19%
CC1CCCCN1S(=O)(=O)c1ccc(C(=O)Nc2nnc(-c3cccs3)o2)cc1 (stereo unspecified) | 1.29%
CCCCCCCCCCOC(=O)Cn1c(COc2ccc(C)cc2)[n+](C)c2ccccc21 | 1.37%
C/C(=N\c1nc2ccccc2n1C)c1cc(Cl)ccc1O | -5.58%
C=CCN(CC=C)S(=O)(=O)c1ccc(C(=O)Nc2nc3c(s2)CCc2ccccc2-3)cc1 | -1.58%
O=C(Nc1ccc(S(=O)(=O)Nc2nccs2)cc1)c1cc(-c2ccncc2)nc2ccccc12 | 0.33%
C=CCn1c(=NC(=O)c2ccc(S(=O)(=O)N3CCCC3)cc2)sc2cc(NC(C)=O)ccc21 | -0.04%
Nc1ccc2nc3c(=O)[nH]c(=S)[nH]c3nc2c1 | 15% (active)
C/C(CC(O)(/C=N/O)c1ccccc1)=N\O (stereo unspecified) | -4.09%
COc1ccccc1/C=N\Nc1cc(C)nc(-n2nc(C)cc2C)n1 | -0.35%
OCCCN1c2ccccc2Nc2nnc(-c3ccccc3)cc21 | 4.57%
C#CCOCCOCCOCCNc1nc(N2CCN(C(=O)CCCCCCCCCCNC(=O)Cn3cc(CCCCCN)nn3)CC2)nc(N2CCN(C(=O)CCCCCCCCCCNC(=O)[C@H](CO)n3cc(CCCSC)nn3)CC2)n1 | 0.18%
CCC(=C/c1sc2ccc3ccccc3c2[n+]1C)/C=C1\Sc2ccc3ccccc3c2N1C | 0.84%
Cc1ccc(CSCC2Nc3ccc(C(=O)N4CCN(c5ccc(F)cc5)CC4)cc3NC2=O)cc1 (stereo unspecified) | -0.12%

SMILES | inhibition
COC(=O)Cc1cc(=O)n(-c2nc3ccccc3s2)[nH]1 | 0.87%
O=C(CSc1nnc(C2CC2)n1Cc1ccccc1)Nc1cccnc1Cl | -2.71%
C#CCOCCOCCOCCNc1nc(N2CCN(C(=O)CCCCCCCCCCNC(=O)[C@H](CCCCN)n3cc(C)nn3)CC2)nc(N2CCN(C(=O)CCCCCCCCCCNC(=O)[C@H](CO)n3cc(CCCSC)nn3)CC2)n1 | -2.42%
CN(C(=O)CN(CCO)CC(=O)N(C)C(C)(C)Cc1ccccc1)C(C)(C)Cc1ccccc1 | -8.53%
c1ccc(-c2nccc(-c3ccc(-n4cnc5ccccc54)cc3)n2)nc1 | 3.84%
CN(C(=O)COC(=O)c1cc(-c2ccco2)nc2ccccc12)C1CCS(=O)(=O)C1 (stereo unspecified) | -3.35%
O=C(N=C1SC2CS(=O)(=O)CC2N1c1cc(Cl)ccc1Cl)C1CC1 (stereo unspecified) | -3.78%
CCCCCCCCCCOC(=O)Cn1c(COc2cccc(OC)c2)[n+](C)c2ccccc21 | 3.6%
Cc1ccc(Cn2nnc3c(=O)[nH]c(C4CCN(S(=O)(=O)/C=C/c5ccccc5)CC4)nc32)cc1 | 2.46%
OCCNc1nc(Nc2ccc(Cl)c(Cl)c2)nc2ccccc12 | 6.65%
Cc1cc(N2C(=O)C(O)=C(C(=O)c3ccc(C)o3)C2c2ccc(OCc3ccccc3)cc2)no1 (stereo unspecified) | -0.28%
Cc1cccc(OCC(O)Cn2c(=N)n(CCN3CCOCC3)c3ccccc32)c1 (stereo unspecified) | 0.64%
N#Cc1c(-c2ccccc2)nc(SCc2cccc(C(F)(F)F)c2)[nH]c1=O | -1.06%
Cc1cc(N/N=C\c2ccc(Br)cc2)nc(-n2nc(C)cc2C)n1 | -2.43%
Cc1ccc(N2C(=O)C3N=NN(CC(=O)N4N=C(c5cccc6ccccc56)CC4c4ccccc4)C3C2=O)cc1 (stereo unspecified) | -0.1%
Cc1ccc(S(=O)(=O)N2[C@@H](c3cccc(Cl)c3)C(C(=O)O)=CC[C@H]2c2ccc(Cl)c(Cl)c2)cc1 | 2.51%
COc1cccc(/C=N/NC(=O)c2[nH]nc3c2CCc2ccccc2-3)c1O | -2.54%
Oc1c(CN2CCN(c3ccc(F)cc3)CC2)cc(Cl)c2cccnc12 | 2.27%
Cc1cc(Nc2ccccc2)n(C(=O)c2ccc(N)cc2)n1 | 3.89%
Cc1ccc(C)c(Cn2nnc3c(=O)[nH]c(C(=O)Nc4ccc(F)cc4)nc32)c1 | -0.92%
CCCc1ccc(OCC(=O)NNC(=S)NC(=O)c2ccco2)cc1 | -5.19%
CCn1c(SCC(=O)Nc2cc(C)ccc2C)nnc1-c1cnccn1 | -3.87%
Cc1cc(-c2csc(N)n2)c(C)n1-c1ccccc1 | -5.26%
Clc1ccc(-n2nnnc2-c2cnc(-c3ccccn3)nc2-c2cccs2)cc1 | -0.17%
C=C1c2c(Cl)ccc(O)c2C(O)=C2C(=O)[C@]3(O)C(O)=C(C(N)=O)C(=O)[C@@H](N(C)C)[C@@H]3[C@@H](O)C12 (stereo partly specified) | 2.9%
